Drawing on PubChem BioAssay, this text covers parasite load remaining and viability for 26 compounds.

SMILES strings stand for the structures. Several values for one entry are separate records, joined by “and”; a condition that tells them apart may be missing. Identical values can stand only once. Activity calls are given as the source filed them. Cut-off read from the data, not from the text of the source: active = parasite load remaining mostly below about 12% (no sharp cut-off); inactive = mostly above about 10%.

For orientation: viability means a read-out of living cells in per cent, often relative to untreated cells.

The nature of the experiment: liver-stage malaria parasite growth inhibition, primary screen, cell-based, HepG2, luciferase luminescence, HepG2 viability (AID 624349).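 Note: 100% = mean of DMSO negative control wells on the same plate.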 The note with it: P. berghei liver stage in HepG2, luciferase luminescence, concentration not given here; parasite load remaining: stronger effect = lower value; viability: measured here: HepG2 viability without parasites.
Regarding `COc1ccc(NS(=O)(=O)c2ccc(N)cc2)nn1`, the parasite load remaining is 118% (inactive) and 103% (inactive) and 48% (inactive); the viability was 101% and 69.5% and 83.6%.

Turning to `NC[C@H]1O[C@H](O[C@H]2[C@H](O)[C@@H](O[C@H]3O[C@H](CO)[C@@H](O)[C@H](N)[C@H]3O)[C@H](N)C[C@@H]2N)[C@H](N)[C@@H](O)[C@@H]1O`, the parasite load remaining was 95.5% (inactive) and 56.4% (inactive); the viability is 69.4% and 85.5%.

Take `CCCCc1nc(Cl)c(CO)n1Cc1ccc(-c2ccccc2-c2nn[nH]n2)cc1`: the parasite load remaining is 128% (inactive) and 49.4% (inactive); the viability is 84.8% and 98.4%.

For the compound `CC(=O)Oc1cccc(O)c1`, the parasite load remaining is 139% (inactive) and 53% (inactive); the viability was 92.8% and 100%.

Turning to `COc1ccc(C(=O)c2ccccc2)c(O)c1`, the parasite load remaining was 175% (inactive) and 149% (inactive) and 68.3% (inactive); the viability was 96.8% and 72.8% and 91.5%.

In the case of `O=C(N[C@H](CO)[C@H](O)c1ccc([N+](=O)[O-])cc1)C(Cl)Cl`, the parasite load remaining was 29.9% (inactive) and 25.5% (inactive); the viability is 46.7% and 63%.

For the compound `CCN(CC)CCOC(=O)C(c1ccccc1)C1CCCCC1` (configuration not stated), the parasite load remaining is 67.5% (inactive) and 28.1% (inactive); the viability is 92.4% and 69.7%.

`Nc1c2ccccc2nc2ccccc12`: the parasite load remaining was 23.3% (inactive) and 22.9% (inactive); the viability is 78.7% and 67.3%.

As for `Oc1c(Br)cc(Br)c2cccnc12`, the parasite load remaining was 81.4% (inactive) and the viability amounted to 68.8%.

`C[N+]12CCC(CC1)C(OC(=O)C(O)(c1ccccc1)c1ccccc1)C2` (configuration not stated): the parasite load remaining was 89.9% (inactive) and 72% (inactive) and 63.2% (inactive); the viability was 98.6% and 73% and 99.2%.

Consider `CC(=O)Nc1c(I)cc(I)c(C(=O)O)c1I`, for which the parasite load remaining was 151% (inactive) and 81.4% (inactive); the viability is 82.9% and 215%.

As to `Cc1c(NC(C)C)c(=O)n(-c2ccccc2)n1C`, the parasite load remaining was 102% (inactive) and 160% (inactive); the viability was 100% and 89.9%.

As to `COc1ccc2cc3[n+](cc2c1OC)CCc1cc2c(cc1-3)OCO2`, the parasite load remaining was 31.4% (inactive) and 124% (inactive) and 72.9% (inactive); the viability was 103% and 67.6% and 82.6%.

As to `NC(N)=N/N=C/c1c(Cl)cccc1Cl`, the parasite load remaining was 15.7% (inactive) and 61% (inactive) and 36.4% (inactive); the viability was 48.5% and 89.8% and 102%.

As for `CCN(CC)C(=O)c1cccc(C)c1`, the parasite load remaining is 18.9% (inactive) and the viability amounted to 97.4%.

Turning to `CC(=O)OCC(COC(C)=O)OC(C)=O`, the parasite load remaining is 142% (inactive) and 56.1% (inactive); the viability is 73.5% and 86.5%.

With `CC1(C)OC(=O)NC1=O`, the parasite load remaining was 76.1% (inactive) and 103% (inactive) and 63.9% (inactive); the viability is 96.6% and 74.2% and 92.6%.

Turning to `COc1cnc(NS(=O)(=O)c2ccc(N)cc2)nc1`, the parasite load remaining was 75.1% (inactive) and 108% (inactive) and 64.2% (inactive); the viability was 93.4% and 66.1% and 87.2%.

As to `CCCCC(CC)CN1CN(CC(CC)CCCC)CC(C)(N)C1` (configuration not stated), the parasite load remaining is 136% (inactive) and 95.8% (inactive) and 66.4% (inactive); the viability was 98.8% and 69.2% and 87.2%.

In the case of `Cc1[nH]c(C)c(Cl)c(=O)c1Cl`, the parasite load remaining was 132% (inactive) and 21.1% (inactive) and 5.5% (inactive); the viability was 78.8% and 117% and 80.5%.

Take `Cc1nnc(NS(=O)(=O)c2ccc(N)cc2)s1`: the parasite load remaining was 77.8% (inactive) and 214% (inactive) and 50.9% (inactive); the viability is 95.4% and 74.4% and 104%.

`Nc1ccc(C(=O)O)cc1`: the parasite load remaining was 102% (inactive) and 75.6% (inactive); the viability is 74.3% and 91.3%.

With `Nc1nccs1`, the parasite load remaining is 56.3% (inactive) and the viability was 97.8%.

Regarding `COc1ccc(-c2cc(C(F)F)nn2-c2ccc(S(N)(=O)=O)cc2)cc1F`, the parasite load remaining is 70.5% (inactive) and the viability stood at 97.2%.

For `NC(=O)c1ccc([N+](=O)[O-])cc1Cl`, the parasite load remaining is 63.8% (inactive) and 35.2% (inactive); the viability is 105% and 84.3%.

Take `CCC(=O)O[C@H]1[C@H](O[C@@H]2[C@@H](C)[C@H](O[C@H]3C[C@@](C)(OC)[C@@H](O)[C@H](C)O3)[C@@H](C)C(=O)O[C@H](CC)[C@@](C)(O)[C@H](O)[C@@H](C)C(=O)[C@H](C)C[C@@]2(C)O)O[C@H](C)C[C@@H]1N(C)C`: the parasite load remaining is 85.6% (inactive) and 40.4% (inactive); the viability is 67.9% and 93.1%.
